High-throughput results: PubChem, National Center for Advancing Translational Sciences (NCATS)
This excerpt belongs to a sample that is enriched for hits.
Pf Dd2 growth: Plasmodium falciparum Dd2 growth inhibition. Potency, µM (titrated, usually from 28.9 µM), without a hit: at the highest dose activity, negative = inhibition, actives largely listed as inhibitors. P. falciparum Dd2 growth, SYBR Green, 72 h. 120,000 compounds, 4.3% hits; active = well fitted inhibition curve with a large enough effect;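 also: plate controls were DMSO vehicle for no effect and reference drug for full effect; nearly all actives have a fitted effect of over 65% in size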
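Readout: SYBR Green fluorescence, 485 nm excitation, 535 nm emission, after ~16 h lysis at 37C. Before that, Dd2-infected red cells (2.5% hematocrit) grew 72 h with compound, 29 uM top final concentration.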
* marks the source's active call; other numbers are inactive results; i = inactive; [ ] = remark or other dose. Potency is read from the fitted curve at half-maximal effect.

SMILES	Pf Dd2 growth
Cc1ccc(C2=NC3(CCN(C(=O)c4cc(Cl)ccc4F)CC3)ON2)cc1	-24%
O=C(c1ccccn1)N1CCC2(CC1)CC(N(Cc1ccccc1)C1CC1)CCO2 (configuration not stated)	-6%
CC(C)CC(C)NC(=O)c1noc(-c2ccc[nH]c2=O)n1 (configuration not stated)	4%
Cc1ccc2c(CNCc3cccc(Cl)c3)c(C(=O)O)n(Cc3ccc(F)cc3Cl)c2c1	34%
CC(C)c1nc2c(c(-c3ccc(O)cc3)n1)CN(C(=O)c1cccc(Cl)c1)CC2	4.5µM*
O=C1c2[nH]nc(-c3ccccc3O)c2C(c2ccccc2F)N1Cc1ccncc1 (configuration not stated)	19%
C[C@@H](c1ccccc1)N1C(=O)[C@@H]2CN(C(=O)c3ccc(N(C)C)cc3)CCN2C1=O	i
Cc1ccc(C(=O)N2C(C(=O)NCC3CCCO3)COC23CCN(C(=O)c2cccs2)CC3)cc1 (configuration not stated)	-6%
O=C(Nc1ccc(F)cc1)C1CCCN(c2ncnc3c2nc2n3CCCCC2)C1 (configuration not stated)	-20%
CN(Cc1ccc(-c2ccccc2)cc1)S(C)(=O)=O	0%[44.1 µM]
CC(=O)Nc1cccc(C(=O)NCCn2ccn3nc(-c4ccc(C)cc4C)cc3c2=O)c1	5.6µM*
O=C(O)Cn1nc(C2CCCC2)nc1-c1cccc(Cn2cccn2)c1	-5%
CCNC(=O)N1CC2CC(C1)[C@H]1CCCC(=O)N1C2 (some centres not stated)	-23%
Clc1ccccc1C1Cn2cnc(-c3nc(-c4ccncc4)no3)c2CO1 (configuration not stated)	5.6µM*
OCC1CN(c2ncccn2)CC12CCN(Cc1cc(F)ccc1F)CC2 (configuration not stated)	-25%
CC1CCc2c(sc(NC(=O)Cc3ccccc3)c2C(=O)Nc2ccc(Cl)cc2)C1 (configuration not stated)	10µM*
CCCN(CC1CCOC1)C(=O)Nc1cccc(C)c1C (configuration not stated)	10%[5.79 µM]
COc1ccccc1NC(=O)Cn1nc2c(cc1=O)CCCC2	-12%
COc1cc(Nc2nc(-c3ccccc3F)no2)cc(OC)c1OC	13µM*
CCNC(=O)[C@@H]1C[C@H](NC(=O)c2cccc(-c3ccc(F)cc3)c2)CN1C	-7%
CNC(=O)[C@H]1C[C@H](Oc2ccccc2)CN1S(=O)(=O)c1cn(C)cn1	-2%
COCCn1ncc(N2CCC(C(=O)NCC3CCCCC3)C2)cc1=O (configuration not stated)	-19%
COc1ccc(OC)c([S+](=O)([O-])c2nnn3c2nc(NCCCOC(C)C)c2ccccc23)c1	-13%
CC(C)(CC(=O)O)CC(=O)N1Cc2[nH]cnc2C[C@H]1C(=O)N1CCCC1	13%[44.1 µM]
COc1ccc(C(=O)Nc2noc3ccccc23)cc1	6%
SMILES	Pf Dd2 growth
O=C(CSc1ccccc1)N1CCc2onc(-c3ccc(F)c(F)c3)c2C1	10%
CCOC(=O)C[C@@H]1C[C@@H](C(C)C)[C@H](CNS(=O)(=O)c2ccccc2)C=C1C	-5%[44.1 µM]
COc1ccc2c(CNCc3cccs3)c(C(=O)O)n(Cc3ccc(F)cc3)c2c1	-3%
O=C(NC1CCCC1)C1c2ccccc2C(=O)N(Cc2ccccc2)C12CCCC2 (configuration not stated)	-26%
Cc1ccc(-c2nnc(C3CN(C(=O)C4CCC4)CC34CCOCC4)o2)cc1 (configuration not stated)	23%
COc1cc2c(cc1-c1c(-c3ccccc3)ncn1CCCO)CCC2	13µM*
COc1cc(NC(=O)Cn2c(-c3cnccn3)nc(C)c(CCO)c2=O)cc(OC)c1OC	8%
O=C(Cn1cc(S(=O)(=O)c2ccccc2)c(=O)c2cc(Cl)ccc21)Nc1ccc2c(c1)OCO2	8.9µM*
C=CCNC(=O)[C@@H]1Cc2cn(Cc3ccncc3)c3cccc(c23)[C@H](CC(C)C)N1	-29%[44.1 µM]
c1ccc2c(CN3CCn4c(nnc4-c4ccncc4)C3)cccc2c1	-5%
CN1CCC2(CCC1=O)CN(C(=O)CCc1ccc3c(c1)OCO3)CCN2C (configuration not stated)	-10%
COc1ccnc(CN2CCC3(CC2)CN(CCOc2ccccc2)C(=O)O3)c1OC	4%
C[C@@H]1C(=O)O[C@H]2[C@H]1CC[C@@]1(C)Cc3sc(NC(=O)COCC(=O)O)nc3[C@@H](C)[C@H]21	i
COCCN1C(=O)[C@@H]2C[C@@H](CN2Cc2ccccc2)Oc2ccccc21	i
CN(CC1COCCO1)C(=O)c1coc(COc2ccc3c(c2)OCO3)n1 (configuration not stated)	5%
O=C(c1ccsc1)N1CCC2(CC1)CC(N(Cc1ccc(F)cc1)C1CC1)CCO2 (configuration not stated)	8.9µM*
Cc1cnc(CC2CCN(C(=O)CC3CCCC3)CC2)n1Cc1ccc(F)cc1	3.2µM*
